Screen size: about 1,200 compounds; about 170 (14%) were called active. The rule behind the calls is not given here. A selection follows. Entries with a potency or affinity are not part of this list.

This assay is described as follows: twin-arginine translocation blockade, bacterial reporter – cherry-pick, set 2, plate reader, dose response (AID 504941). As to conditions: E. coli Tat transport reporter; series mostly up to 38 µM.
As to `Cc1ccc[n+](CC(=O)c2cc3ccccc3oc2=O)c1`, the compound was classed as inactive.
To `Cc1nc2scc(-c3ccccc3)c2c(=O)n1/N=C/c1ccco1` belongs “inactive”; to `Cc1ccc(-n2c3nc(=O)[nH]c(=O)c-3cc3c(C)nn(-c4ccccc4)c32)c(C)c1`, “inactive”; to `COc1ccc(-c2noc(CSc3nnc(-c4ccncc4)n3-c3ccc(F)cc3)n2)cc1OC`, “inactive”.
Next, `CCCCc1c(O)nc(SCC(=O)c2ccccc2)[nH]c1=O`: “inactive”.
On to `CCN(CC)CCCn1c(C)cc2c(c1=O)C(c1cccc(Cl)c1)C(C#N)=C(N)O2` (stereo not drawn), for which the compound was called inactive.
Consider `Cc1cc(Cl)ccc1NC(=O)CN1CCCC1`, for which the outcome was inactive.
In the case of `Cc1ccc(NC(=O)CN2CCN(c3ccccn3)CC2)c(Cl)c1`, the outcome was inactive.
Next, `O=C(CCCn1c(=O)[nH]c2ccsc2c1=O)N1CCCCC1`: “inactive”; `CC(C)OC(=O)Cn1c(=O)oc2ccccc21`: “inactive”; `O=C(C1CC(=O)N(C2CCCC2)C1)N1CCN(c2ccc(F)cc2)CC1` (stereo not drawn): “inactive”.
Next, `Nc1nc2ccc([N+](=O)[O-])c(N)c2s1`: “inactive”; `CCCn1c(=N)c(S(=O)(=O)c2ccc(F)cc2)cc2c(=O)n3cccc(C)c3nc21`: “inactive”; `CC(C)c1cc(C(N)=O)c(NC(=O)c2cccc(COc3ccc(Cl)cc3)c2)s1`: “inactive”.
To `CCn1nc(-c2ccccc2)c2nc3ccccc3nc21` belongs “inactive”; to `C=C1CSc2nc(=O)c3c4c(sc3n21)CCCC4`, “inactive”.
On to `COc1ccc(C(CNC(=O)c2cc(SC)ccc2Cl)N(C)C)cc1` (stereo not drawn), for which the outcome was inactive.
For `O=c1/c(=C/c2ccc(O)c([N+](=O)[O-])c2)sc2nc3ccccc3n12`, the compound was classed as inactive.
To `CCn1cc(C(=O)O)c(=O)c2cc(F)c(N3CCN(C(=S)NC(=O)c4ccc(F)c(F)c4)CC3)cc21` belongs “inactive”; to `Cc1ccnc(NC(c2cccnc2)c2ccc3cccnc3c2O)c1` (stereo not drawn), “inactive”; to `Oc1c(Br)cc(C2N=C(c3ccccc3)NO2)cc1Br` (stereo not drawn), “inactive”.
As for `CCOC(=O)C1(c2nc(N)cs2)COC(=O)C1` (stereo not drawn), the result was inactive.
For the compound `COc1ccccc1-c1ccc(=O)n(CC(=O)Nc2ccc(C(=O)N3CCCC3)cc2)n1`, the compound was classed as inactive.
Next, `O=C(c1ccccc1)N1CCN(c2nc3ccc([N+](=O)[O-])cc3s2)CC1`: “inactive”.
As for `Nc1nc(NCC2CCCO2)nc(Nc2cccc(Cl)c2)c1[N+](=O)[O-]` (stereo not drawn), the call was inactive.
To `COc1ccc(CNC(=O)Cn2nnc(-c3ccc(NC(=O)C4CCCCC4)cc3)n2)cc1` belongs “inactive”; to `Cc1ccc(NC(=O)c2ncn(CCCNCc3ccccn3)n2)cc1C`, “inactive”; to `O=C(NCc1cccs1)Nc1cccc(Cl)c1`, “inactive”.
Regarding `COc1ccc(CCNC(=O)CN2CCOc3ccccc32)cc1OC`, the result was inactive.
Next, `COc1ccc(N2CCN(C3CC(=O)N(c4ccc5c(c4)OCCO5)C3=O)CC2)cc1` (stereo not drawn): “inactive”.
To `Cc1ccc(O)c(C(=O)c2coc(=N)c(C(=O)NC(C)C)c2)c1` belongs “inactive”; to `C=CCNc1ccccc1S(=O)(=O)NCc1ccccc1`, “inactive”; to `O=C(Nc1ccc(Oc2ccccc2)nc1)C1CCCCN1Cc1ccc(OCCO)cc1` (stereo not drawn), “inactive”.
Next, `CCOc1ccc(Nc2nc3c(c(=O)[nH]2)CCCC3)cc1`: “inactive”.
Turning to `COc1ccc(/C=C/C(=O)Nc2ccccc2C(=O)O)cc1OC`, the compound was classed as inactive.
To `NS(=O)(=O)c1ccc(CCNC(=O)Cc2ccc(S(=O)(=O)N3CCCC3)s2)cc1` belongs “inactive”.
Next, `CCn1cc(C(=O)O)c(=O)c2cc(F)c(N3CCN(C)CC3)cc21`: “inactive”; `CC1COc2c(N3CCN(C)CC3)c(F)cc3c(=O)c(C(=O)O)cn1c23` (stereo not drawn): “inactive”.
For `O=C(NC(Cc1ccccc1)c1nc2ccccc2[nH]1)c1ccc(Cl)c([N+](=O)[O-])c1` (stereo not drawn), the call was inactive.
Next, `CCOC(=O)c1c(C)[nH]c(C(=O)N(C)Cc2cccc(OC)c2OC)c1C`: “inactive”; `COc1ccccc1NS(=O)(=O)c1cccc(N=C2N=C(N)c3ccccc32)c1`: “inactive”; `CC(=O)Nc1sc(NC(=O)c2ccccc2)nc1-c1cccs1`: “inactive”.
Next, `Cc1ccc(/C=N/NC(=O)c2ccc(Cn3cc([N+](=O)[O-])cn3)o2)cc1`: “inactive”; `O=C(NCc1cccnc1)C(=O)NCC1OCCN1S(=O)(=O)c1ccc(F)cc1` (stereo not drawn): “inactive”.
Turning to `COc1ccc(C(=O)OC(C)CN2CCN(C)CC2)cc1` (stereo not drawn), the result was inactive.
To `Cc1ccc(-n2c(O)c(C=Nc3ccccc3-c3n[nH]c(=S)[nH]c3=O)c3ccccc3c2=O)cc1C` belongs “inactive”.
Next, `COc1ccc(/C=C(/NC(=O)c2cccc([N+](=O)[O-])c2)C(=O)O)cc1`: “inactive”; `Cc1cc(NC(=O)c2ccc([N+](=O)[O-])cc2)n(C)n1`: “inactive”.
For the compound `O=C(NC(=S)NNC(=O)c1ccccc1O)c1ccccc1`, the compound was called inactive.
To `COCC(=O)Nc1nnc(Cc2ccc(OC)cc2)s1` belongs “inactive”; to `CC(Oc1cccnc1[N+](=O)[O-])C(=O)N1CCc2ccccc21` (stereo not drawn), “inactive”.
For the compound `Cc1nc(-c2cccc(S(=O)(=O)N3CCOCC3)c2)cs1`, the outcome was inactive.
With `CCN(CC)S(=O)(=O)c1cc(NC(=O)c2ccc(-n3cncn3)c([N+](=O)[O-])c2)ccc1C`, the call was inactive.
To `COc1ccc(NC(=O)c2ccccc2[N+](=O)[O-])cc1OC` belongs “inactive”; to `NC(=O)Cn1c(-c2nonc2N)nc2ccccc21`, “inactive”; to `CCCC(=O)Nc1ccc(NC(=O)c2ccccn2)cn1`, “inactive”.
To `Cc1onc(-c2c(F)cccc2Cl)c1C(=O)Nc1sc2c(c1C#N)CCC(C(C)(C)C)C2` (stereo not drawn) belongs “inactive”; to `Cc1onc(-c2ccccc2)c1C(=O)Nc1nc(-c2cc(F)ccc2F)cs1`, “inactive”; to `Cc1ccccc1NC(=O)NCCN1C(=O)C2C3C=CC(C3)C2C1=O` (stereo not drawn), “inactive”.
To `CCOC(=O)c1ccccc1NC(=S)N1CC(C)CC(C)C1` (stereo not drawn) belongs “inactive”; to `CCOC(=O)c1sc(Nc2nc3ccc(OC)cc3s2)cc1C`, “inactive”.
Regarding `CCCn1c(N)c(C(=O)CSc2nnnn2-c2ccc(O)cc2)c(=O)n(C)c1=O`, the outcome was inactive.
Next, `COC(=O)/C(=C/c1ccco1)NC(=O)c1ccccc1`: “inactive”; `O=C1OCCN1C(=O)[C@H]1[C@H](c2ccc(Cl)cc2)C(c2ccccc2)=NN1c1ccccc1`: “inactive”; `COc1cccc(-c2cc(=O)c3cc(NC(C)=O)ccc3[nH]2)c1`: “inactive”.
To `Cc1c(NC2=NC3(CCCCC3)Cc3ccccc32)c(=O)n(-c2ccccc2)n1C` belongs “inactive”.
Next, `O=C(Nc1cccc(NC(=O)c2cccnc2)c1)c1ccccc1`: “inactive”.
Consider `O=C1CN(S(=O)(=O)c2ccccc2C(F)(F)F)CCN1`, for which the result was inactive.
With `CCCOc1cccc(C(=O)Nc2ccc(Br)cc2F)c1`, the compound was classed as inactive.
In the case of `COc1ccc(OC)c(NC(=O)c2cccnc2)c1`, the compound was called inactive.
Take `Cc1nn(-c2ccccc2)c(C)c1NC(=O)COC(=O)c1ccc(Cl)c(S(N)(=O)=O)c1`: the compound was classed as inactive.
As to `CNC(=S)N1CCN(c2c(F)cc3c(=O)c(C(=O)O)cn(C4CC4)c3c2OC)CC1C` (stereo not drawn), the outcome was inactive.
Next, `COc1cc(C(=O)Oc2cc(C)cc(C)c2)cc(OC)c1OC`: “inactive”.
Next, `Cc1ccc(C2CC(c3ccccc3)n3ncnc3N2)cc1` (stereo not drawn): “inactive”; `COc1cc(OC)cc(C(=O)NC2CC(C)(C)NC(C)(C)C2)c1`: “inactive”.
`Cc1ccccc1NC(=O)CCN1CCN(CCO)CC1`: the compound was classed as inactive.
For the compound `CN(Cc1cn[nH]c1-c1ccc(-c2ccccc2)cc1)CC1CCOCC1`, the result was inactive.
For the compound `Cc1ccc(Cn2c(=O)oc3ccccc32)cc1`, the result was inactive.
Next, `O=C(NCc1cccs1)c1cccnc1C(=O)O`: “inactive”.
For `COc1cc(/C=C(\C#N)c2nn(CCO)c(N)c2C#N)cc(OC)c1OC`, the compound was classed as inactive.
For `CCN(CC(=O)NCc1ccc(F)cc1)CC(=O)Nc1ccc(S(=O)(=O)N2CCCC2)cc1`, the compound was called inactive.
Next, `O=C(CSc1nc2ccccc2c(=O)n1CCCN1CCOCC1)Nc1ccc2c(c1)OCO2`: “inactive”; `CC1CCN(C(=O)C2(NC(=O)Nc3cccc(F)c3)CCCCC2)CC1`: “inactive”; `Cc1nc(SCc2nc3ccccc3[nH]2)c2oc3ccccc3c2n1`: “inactive”.
To `Nc1ccc(C(=O)Nc2nc3ccccc3s2)cc1` belongs “inactive”.
Next, `COCc1cc(C)n(CC(=O)NC(C)c2ccccc2)c(=O)c1C#N` (stereo not drawn): “inactive”; `COc1ccc(S(=O)(=O)Nc2nc3c(s2)CCCC3)cc1`: “inactive”.
As to `CCCCOCC1CN(c2ccccc2)C(=O)CS1` (stereo not drawn), the compound was called inactive.
For the compound `Cc1ccc(C)c(NC(=O)CCN2CCc3ccccc3C2)c1`, the call was inactive.
Next, `Cc1ccc(NC(=O)COC(=O)CCC(=O)c2cccs2)c(C)c1`: “inactive”; `COc1ccc(N(CC(=O)NCc2ccc(Cl)cc2)S(=O)(=O)c2ccccc2[N+](=O)[O-])c(OC)c1`: “inactive”.
Next, `Cc1cc(C)nc(SC(C)C(=O)N/N=C/c2cccs2)n1` (stereo not drawn): “inactive”; `Cc1ccc(C(=O)c2cnc3ccccc3c2-c2ccccc2)cc1`: “inactive”.
Next, `CC1=NCC(C)c2c1[nH]c1ccccc21` (stereo not drawn): “inactive”; `Cc1cccc(/C=N/NC(=O)c2cc(C3CC3)nc3ccccc23)n1`: “inactive”; `O=C(NCc1ccccc1)C(=O)NCC1OCCN1S(=O)(=O)c1ccc([N+](=O)[O-])cc1` (stereo not drawn): “inactive”.
As to `Cc1noc(C)c1COC(=O)c1cccc(S(=O)(=O)N2CCOCC2)c1`, the compound was classed as inactive.
Regarding `C#CCOCCOCCOCCNc1nc(N2CCN(C(=O)Cn3cc(CC(C)O)nn3)CC2)nc(N2CCN(C(=O)[C@H](CCCCN)n3cc(CCCC)nn3)CC2)n1` (stereo partly drawn), the outcome was inactive.
Next, `Cc1ccc2cccc(OCC(=O)N3CCc4ccccc43)c2n1`: “inactive”; `COc1cccc(-n2c(SCc3ccccn3)nc3c(c2=O)SCC3)c1`: “inactive”.
As for `COc1ccc(CCNC(=O)/C=C/c2ccco2)cc1OC`, the compound was classed as inactive.
Next, `COc1ccccc1N1CCN(c2nc(-c3ccccc3)cc(C(F)(F)F)n2)CC1`: “inactive”; `Cc1ccccc1OCC(=O)Nc1nnc(-c2ccncc2)s1`: “inactive”.
Take `NC1C2CN(c3nc4c(cc3F)c(=O)c(C(=O)O)cn4-c3ccc(F)cc3F)CC12` (stereo not drawn): the compound was called inactive.
To `CSc1cccc(NC(=O)CN(C)S(=O)(=O)c2cnc[nH]2)c1` belongs “inactive”; to `O=C(N/C(=C/c1ccccc1)C(=O)N1CCCCC1)c1ccc(Br)o1`, “inactive”; to `COc1cccc(NC(=O)c2ccc3c(SCC(=O)O)c4c(nc3c2)CCCC4)c1`, “inactive”.
Next, `COc1ccc(OC)c(C(=O)CSc2nnc(-c3cccs3)o2)c1`: “inactive”.
As for `CC(C)OC(=O)c1nn2c(C(F)(F)F)cc(-c3ccco3)nc2c1Cl`, the outcome was inactive.
Next, `O=C(Nc1ccc(Br)cc1)C1CC(O)CN1C(=O)Oc1ccccc1` (stereo not drawn): “inactive”.
As to `CCOc1ccc(NC(C(=O)Nc2cccc(C(C)=O)c2)c2ccccc2)cc1` (stereo not drawn), the compound was classed as inactive.
For the compound `O=C(NC1CC1)c1ccc(N2CCCCC2)c([N+](=O)[O-])c1`, the compound was called inactive.
Next, `COc1cc2cc(CN(CCO)S(=O)(=O)c3ccccc3Cl)c(=O)[nH]c2cc1OC`: “inactive”.
